Laboratory results as given in ChEMBL document CHEMBL3988442, “University of Dundee, Small-Polar-MMV Screening Library” (2021).
Out of some 48,000 compounds screened, about 13,000 (27%) showed an effect of 50% or more. This is one part of the list.

tested on: Wolbachia pipientis; test: Anti-Wolbachia Cell-Based Screen; assay type: functional; parameters: scale not given: in the data most compounds retested in dose-response had high values; conditions: 5 µM

Compared with `Cn1c(NCC(=O)N2CCCCC2)c(C#N)c(=O)n(C)c1=O`, `CC(C)c1cc(C2CCCN2C(=O)CN2C(=O)CCNC2=O)no1` (configuration not stated) is higher in “Percent Effect” value: -4.549% for the first, 96.7% for the second.

Compared with `Cc1nn(C)c(N2CCOCC2)c1CNC(C)c1cccnc1` (configuration not stated), `Cc1cc(C)c(C(=O)NC2CCN(c3ncccc3C#N)CC2)c(=O)[nH]1` is higher in “Percent Effect” value: -5.13% for the first, 4.704% for the second.

Compared with `Cc1nc(O)cc(CCNC(=O)C2CC(=O)N(CC(C)C)C2)n1` (configuration not stated), `CNC(=O)CCc1cc(C2CCCCN2C(C)C)nc(C)n1` (configuration not stated) is higher in “Percent Effect” value: -0.9354% for the first, 119% for the second.

Compared with `Cc1ncsc1CCC(=O)NCc1csc(N2CCCC2)n1`, `CNC(=O)CCc1cc(C2CCCCN2C)nc(C)n1` (configuration not stated) is higher in “Percent Effect” value: 13.92% for the first, 129.2% for the second.

Going from `CNC(=O)CCN1CCCCCC1c1ccc(C)o1` (configuration not stated) to `Cc1noc(C)c1C1CCCN1CCC(=O)N1CCc2ccccc2C1` (configuration not stated), the “Percent Effect” value rises from -114% to -8.027%.

Going from `Cc1[nH]n(-c2ccccc2)c2nnc(N)c1-2` to `CC(CNC(=O)c1c[nH]nn1)Oc1ccccc1Br` (configuration not stated), the “Percent Effect” value falls from -6.219% to -9.853%.

Compared with `Cc1cc(C2CCCN2C(=O)CN(C)Cc2ccccc2)no1` (configuration not stated), `Cc1ccc2c(c1)SCC(=O)N2CC(=O)N1CCCC1c1cc(C)on1` (configuration not stated) is higher in “Percent Effect” value: -3.366% for the first, -2.59% for the second.

Going from `Cc1noc(C)c1C1CCCN1C(=O)CN1CC2(CCNCC2)OC1=O` (configuration not stated) to `Cc1cc(C2CCCN2C(=O)CN2CC3(CCNCC3)OC2=O)on1` (configuration not stated), the “Percent Effect” value rises from -18.41% to 8.935%.

First: Cc1noc(C)c1C1CCCN1C(=O)CN1C(=O)OC(C)(C)C1=O (configuration not stated)
Second: Cc1cc(C2CCCN2C(=O)CN2C(=O)OC(C)(C)C2=O)on1 (configuration not stated)
The “Percent Effect” value of the first is lower: 87.43% for the first, 91.01% for the second.

Going from `O=C1CCNC(=O)N1CC(=O)N1CCC1c1ccc(F)cc1` (configuration not stated) to `Cc1ccc2c(c1)SCC(=O)N2CC(=O)N1CCCC1c1cc(C)no1` (configuration not stated), the “Percent Effect” value falls from 13.18% to 3.294%.

Going from `Cc1cc(CC(=O)N2CCCC2c2nc(C(C)C)no2)on1` (configuration not stated) to `CC(C)c1cc(C2CCCN2C(=O)CN2C(=O)OC(C)(C)C2=O)no1` (configuration not stated), the “Percent Effect” value rises from -3.815% to 116.9%.

First: Cc1cc(C2CCCCN2C(=O)CN2C(=O)OC(C)(C)C2=O)no1 (configuration not stated)
Second: Cc1cc(C2CCCCN2C(=O)CN2CC3(CCNCC3)OC2=O)no1 (configuration not stated)
The “Percent Effect” value of the first is higher: 120.5% for the first, -1.974% for the second.

First: O=C(Cc1cccs1)NCC1COCc2c(-c3ccoc3)nnn2C1 (configuration not stated)
Second: O=C(Nc1nncs1)c1ccc(-n2cnnn2)cc1
The “Percent Effect” value of the first is lower: -2.287% for the first, -0.9565% for the second.

Compared with `COc1cccc2c1OCC(C(=O)N1CCN(C3CCSCC3)CC1)C2` (configuration not stated), `CC(=O)N1CCC(NC(=O)c2ccccc2-n2cnnn2)CC1` is higher in “Percent Effect” value: -19.41% for the first, 3.237% for the second.

Going from `CN(CCC(F)(F)F)C(=O)[C@H]1CSCN1C(=O)OC(C)(C)C` to `Cc1ccc(C(=O)N2CC(C(N)=O)O[C@H](C)C2)c(C)c1` (some centres not stated), the “Percent Effect” value falls from -7.919% to -8.345%.

Going from `COc1ccc(F)cc1C(=O)Nc1nnc(C)s1` to `Cc1ccc(C(=O)Nc2nnc(CC(C)C)s2)c(-n2cnnn2)c1C`, the “Percent Effect” value rises from 1.67% to 125.4%.

First: Cc1ccc(C(=O)NC2CC2)c(-n2cnnn2)c1C
Second: Cc1ccc(C(=O)Nc2nnc(C3CC3)s2)c(-n2cnnn2)c1C
The “Percent Effect” value of the first is higher: 120.6% for the first, 95.77% for the second.

First: Cc1ccc(C(=O)Nc2nnc(C(C)C)s2)c(-n2cnnn2)c1C
Second: CCc1nnc(NC(=O)c2ccc(C3CCCN3CC(C)C)s2)s1 (configuration not stated)
The “Percent Effect” value of the first is higher: 110.4% for the first, -1.663% for the second.

First: Cc1ccc(CNC(=O)Nc2nnc(C3CC3)s2)n1C
Second: Cc1nn(C)c(C)c1CCC(=O)Nc1nnc(C2CC2)s1
The “Percent Effect” value of the first is lower: -14.35% for the first, 27.73% for the second.

Going from `O=C(NC1CC1)c1cc(Cl)ccc1-n1cnnn1` to `O=C(NC1CCCN(c2ccc(OC(F)F)cc2)C1)c1cnc[nH]1` (configuration not stated), the “Percent Effect” value falls from 2.892% to -8.702%.

Going from `Cc1cc(C(=O)N[C@H](C)c2onc(C)c2C(=O)O)c(C)o1.Cl` to `Cc1ccc(OC(C)CNC(=O)c2c[nH]nn2)cc1` (configuration not stated), the “Percent Effect” value rises from -8.572% to 4.97%.

Compared with `CCCSc1ncc(-c2nccn2CCC(N)=O)cn1`, `CC(CNC(=O)c1c[nH]nn1)Oc1ccc(Cl)cc1` (configuration not stated) is higher in “Percent Effect” value: -44.89% for the first, 99.95% for the second.

Going from `CC(CNC(=O)c1cnc[nH]1)Oc1ccc(Cl)cc1` (configuration not stated) to `CC(CNC(=O)c1cnc[nH]1)Oc1ccccc1Br` (configuration not stated), the “Percent Effect” value rises from 110.7% to 110.9%.

First: CC(CNS(N)(=O)=O)Oc1ccc(Cl)cc1 (configuration not stated)
Second: CC(CNC(=O)c1c[nH]nn1)Oc1cccc(Br)c1 (configuration not stated)
The “Percent Effect” value of the first is higher: -13.16% for the first, -32.96% for the second.

First: CN(Cc1ccco1)Cc1ccccc1CNC(=O)c1cnc[nH]1
Second: COc1ccccc1OC(C)CNC(=O)c1cnc[nH]1 (configuration not stated)
The “Percent Effect” value of the first is lower: -12.45% for the first, 110.3% for the second.

Going from `CC(C)Oc1ccccc1CNC(=O)c1[nH]ncc1Br` to `COc1ccccc1C(C)CNC(=O)c1[nH]ncc1Br` (configuration not stated), the “Percent Effect” value rises from 24.22% to 42.12%.
